Measurements reported in PubChem BioAssay AID1508600 (Functional Genomics Laboratory (NCATS/FGL), 2020).
The whole screen tested about 53,000 sequences, of which about 3,700 (7%) were called active.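 Rule for the calls: active = gene knockdowns whose robust z-score for IL-1 alpha signal is at least 2 or at most -2, so actives lie on both sides; inactive = the rest.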 Only a selection was taken, and actives are over-represented in it overall.

Assay: Components of the Cytosolic LPS Sensing Pathway: Gene Identification via Genome-wide siRNA Screen;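 note: robust z of the log signal after scaling to non-targeting control siRNA wells of the plate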
Settings: RAW264.7 macrophages, IL-1a HTRF, actives lie on both sides, screened at 100 nM (by protocol), cells primed 5 h with Pam3CSK4 first
In short: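 RAW264.7; siRNA 100 nM final, RNAiMAX, 48h 37 degrees C; Pam3CSK4 5 h; LipidA + TransIT-TKO 24 h; IL-1a HTRF; CellTiter-Glo viability; robust z vs negative-control median.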
For GGACAAAAAAAUAGAAGGATT against Rrbp1, the z-score was 0.344 (inactive).
In the case of CCAGCAAGUAAAACAAGCUTT against Olfr803, the z-score is reported as 0.998 (inactive).
For CCAAGAUUCGGUUUUGCUUTT against Trerf1, the z-score was -0.33 (inactive).
For GCGUAUUCAGCUGGGAUAGTT against Marveld2, the z-score was -2.42 (active).
With GCAGAGUCUGGAUCAACAUTT against Efcab14 the z-score was -0.583 (inactive).
In the case of GGUAUUCUUUGAAGAAAACTT against Tbc1d14, the z-score is reported as 1.17 (inactive).
With GGGAAUAUGACUGAAUAUATT against Ss18 the z-score was -1.05 (inactive).
With GCCAAAUCAUGGGUCUGGUTT against Npas3 the z-score was 0.969 (inactive).
With GGGAACAAAAACAUAAAAGTT against Otub2 the z-score was -1.17 (inactive).
In the case of GCAUCACGUAUGUGAUUUGTT against Dmrtc1a, the z-score is reported as -0.569 (inactive).
In the case of GGAACAAUGGGUUCAUUUUTT against Ifi203, the z-score is reported as 0.136 (inactive).
In the case of GGUUGUUGAAAAGUCUUUATT against Rasa2, the z-score is reported as -0.102 (inactive).
For GCUUGCACUGGACUCAACUTT against Pax4, the z-score was -2.76 (active).
For GGCUUCCAGUAAUGACAAUTT against Vwc2l, the z-score was -1.67 (inactive).
In the case of GGAGAAAGACCAUUACUGUTT against Ly6e, the z-score is reported as 1.63 (inactive).
In the case of GGAGACUACUUUGUGUUUUTT against Ermp1, the z-score is reported as 0.933 (inactive).
With GAGAGAGGGAAUUUGCUCCTT against Pcdhb8 the z-score was 2.6 (active).
In the case of GCUCUAGACAUAUGAGGCUTT against Wee2, the z-score is reported as -0.0864 (inactive).
In the case of GCAAGACUCUACACAUCACTT against Nox4, the z-score is reported as 0.0384 (inactive).
For CCUUUGAUUCACAAUGGUUTT against Smad4, the z-score was -0.0886 (inactive).
For GCCAUGCACUAACUUGAAUTT against Adamts4, the z-score was -0.0391 (inactive).
With GGAAAAUCUCCGUUGUCUCTT against Acin1 the z-score was -2.76 (active).
For GGCACAGCUUGCUGAAGCUTT against Atp11b, the z-score was -1.76 (inactive).
In the case of GGCAGUUAGUAAGUUUAAATT against Eif5a2, the z-score is reported as 1.22 (inactive).
With GGUUAAAGUUAAAUCUGUCTT against C6 the z-score was -2.35 (active).
In the case of GCAGGAUCCUGAAACCAUGTT against Lrrc14, the z-score is reported as -2.09 (active).
For GGUGUGUGAACCAUGUGUGTT against Olfr157, the z-score was -1.03 (inactive).
In the case of GGACCAGUUUGAGUAUGAGTT against Tmem11, the z-score is reported as -1.58 (inactive).
With GGAGUAAUGAUAAGCCCUCTT against Tex264 the z-score was -0.0637 (inactive).
In the case of CGUCCUAGGAAUCUACUUUTT against Itgad, the z-score is reported as 2.63 (active).
For GCAACUGAGGCUUUCUUUGTT against Copg1, the z-score was -1.53 (inactive).
In the case of GCCUUUCUCGUUCCUAUAGTT against Plgrkt, the z-score is reported as -2.42 (active).
In the case of GGGAUCAAGUUAAAUAGACTT against Snhg16, the z-score is reported as -0.184 (inactive).
With GGGAUACUCCAGACAAGGUTT against Usp17ld the z-score was 0.142 (inactive).
With GGGUAGAAUCCAAGAAGCGTT against Hoxb3 the z-score was -2.08 (active).
For GGAAGAUGAAAGUUCCAUATT against Ankar, the z-score was 1.17 (inactive).
For GGAUGAGAACAGCAACCAGTT against Bcl7b, the z-score was -2.22 (active).
In the case of GGGAUGCUGUAGAUGGAAUTT against Olfr978, the z-score is reported as 0.0466 (inactive).
For GGAAGAUAAUAUCCUUUGGTT against Olfr734, the z-score was -1.02 (inactive).
For GGUUACCAGAAAAUAACUATT against E130114P18Rik, the z-score was 0.852 (inactive).
For CCAUCAAGCGAUUUGUGGUTT against Rnf103, the z-score was -0.156 (inactive).
For CCAGCUCUCGAUUCCAUCATT against Fem1a, the z-score was 0.615 (inactive).
With GGACAAAUGGGUAUUAUCUTT against Phxr4 the z-score was -1.01 (inactive).
For GGCACGAUACUUAUUUGAATT against Nudt13, the z-score was -1.43 (inactive).
In the case of GAUUAAUAGUGGUUUCUGATT against Olfr1219, the z-score is reported as -0.219 (inactive).
For CCUCAUUGGUUUGACCCAGTT against Hsd17b6, the z-score was 0.172 (inactive).
With GGCAGCUGAAAGAAGAUCUTT against Dffa the z-score was 3.21 (active).
With GGAUAUCUCACUGCUUUUATT against Mpp5 the z-score was 2.13 (active).
In the case of GGUCUUCUUAGCUUUUUUUTT against Plppr1, the z-score is reported as -0.713 (inactive).
For “GGCCCUAAUUUCAGUAAUATT against Pigv”, the z-score was 0.568 (inactive).
In the case of GAGUGGUUUCUAAUUCGUATT against A830031A19Rik, the z-score is reported as 2.56 (active).
For GCAUACCUAGACUGAAAACTT against Rilpl2, the z-score was -0.477 (inactive).
In the case of GGGCAACCUGUCACAUUAUTT against Spam1, the z-score is reported as 1.16 (inactive).
For GGAGACAAUGGACAAGAAGTT against Dnal4, the z-score was 0.272 (inactive).
For GGUUGGAAUUGUGCAAUAATT against Fbxo48, the z-score was 0.164 (inactive).
With GGGACAUUUCCAUCCUUUUTT against Prdx6b the z-score was -1.28 (inactive).
In the case of GCAAAUGGUGCAUACGUGATT against Slc35d1, the z-score is reported as 0.211 (inactive).
With GCCAGUGUCCCUAAUAAGGTT against Ager the z-score was 0.2 (inactive).
For GGGAAGAGCAUGUUUGCUGTT against Surf4, the z-score was 0.982 (inactive).
In the case of CCGUCAUCUACACCUAUUUTT against Olfr525, the z-score is reported as 0.102 (inactive).
For GGUGUCUGAGUAAUUCUGGTT against Zscan5b, the z-score was -1.55 (inactive).
In the case of GGUACGAAGAAGACAAAAATT against Tnfsf9, the z-score is reported as -0.0411 (inactive).
For GGUAGAACAACAGAACAAUTT against Myo5b, the z-score was 2.9 (active).
For GCUGAUUAACCCUCAGUAUTT against Gpc6, the z-score was -0.531 (inactive).
In the case of GGCAUGAUUAUUGUGUUUGTT against Abcb11, the z-score is reported as 0.41 (inactive).
With GGAGAAGAAUUCUUACAGGTT against Fbxo16 the z-score was 0.468 (inactive).
In the case of CCCAAGCCUACCUUACGAGTT against Hipk2, the z-score is reported as -1.67 (inactive).
With UCAGCGAGCUUUAACCUUUTT against Olfr1028 the z-score was 0.26 (inactive).
In the case of GCUGGAUGGAGGCAAAGCATT against C1ql1, the z-score is reported as -1.38 (inactive).
With GGUAAACAUGAUGUCCCUCTT against A630038E17Rik the z-score was 0.0317 (inactive).
For GCUUUGAGAGGUGUUGAUATT against Gm6116, the z-score was -0.864 (inactive).
With GGAGUGAAAUAUGGAGUUGTT against Dhrs7b the z-score was 0.787 (inactive).
In the case of GGCAUUUCGUGGAUCACCGTT against Mtg2, the z-score is reported as -1.56 (inactive).
With GGUGUUUAAUAAUGUUGUCTT against Olfr976 the z-score was -0.27 (inactive).
For GGUUCGAUGUCCAGUCACUTT against Ppp2ca, the z-score was -1.41 (inactive).
In the case of GGAUCAAUCCACAGACGACTT against Dbr1, the z-score is reported as 1.56 (inactive).
For “GGAGUUUCAACUCUUCUUCTT against Necab2”, the z-score was -0.576 (inactive).
In the case of CCCUCAGGACACGUUUUAGTT against Wdsub1, the z-score is reported as -2.14 (active).
In the case of “GGCUCUUACUUCAUCACUATT against Casp4”, the z-score is reported as -1.9 (inactive).
In the case of GCAAGAAGUAAUCAACUUUTT against Cnot9, the z-score is reported as -0.997 (inactive).
In the case of GCCAUACUUCCCUACAAAATT against Kctd19, the z-score is reported as 0.233 (inactive).
For GCUUGAUUUUUGACAGAGATT against Mdh1b, the z-score was 1.48 (inactive).
With GUUUUAGGCAACCUUGGGUTT against Olfr1038-ps the z-score was -0.14 (inactive).
In the case of GCAGAAUUGAGUCACCCAATT against Sp1, the z-score is reported as -2.56 (active).
With CCCUAUCGUGAUUUAUUGGTT against C130073F10Rik the z-score was -1.33 (inactive).
For GCCAGGAAUCACAAGAGCUTT against Mtg1, the z-score was 0.571 (inactive).
In the case of GGCUUUGAAGAAGAGCUUUTT against Atp6v0a4, the z-score is reported as -0.775 (inactive).
With GGAAAGUUAAUGCACAUUUTT against Hmg20a the z-score was -1.68 (inactive).
For GCUGAGACAUGUGGAGUAUTT against 4931429L15Rik, the z-score was 0.426 (inactive).
In the case of GCGGAGUCUUUGGCUUAGATT against Lratd2, the z-score is reported as 1.03 (inactive).
In the case of GGAAAACAUUAAGAAGGGCTT against Ccn2, the z-score is reported as 3.41 (active).
For CCGAUAAAAGAUGACCUCATT against D17H6S56E-5, the z-score was -0.241 (inactive).
With GCUGACCAUUUUGAUGCCCTT against Adi1 the z-score was -0.0381 (inactive).
In the case of GGAAAGAGUGUGCAAACUCTT against Ly6d, the z-score is reported as 0.0731 (inactive).
With CCAAUAAGUGACCUUUUUUTT against Tmprss11b the z-score was -0.989 (inactive).
With CCACAACUAUGAGUCUAUUTT against Ech1 the z-score was 2.05 (active).
For GGACAAGAUGAUCUGCCUATT against Lrrc8a, the z-score was 0.722 (inactive).
In the case of GGCUGAGAAACUGGAUGAATT against Rem1, the z-score is reported as -0.143 (inactive).
With GGAAGACAAUGAUGAUGUUTT against Clns1a the z-score was -1.82 (inactive).
With GGUUCAAAGGUGAUGGUGUTT against Dab2 the z-score was 0.273 (inactive).
With GGAACUUGGAAUUUAGUUGTT against Pla2g4b the z-score was 1.43 (inactive).
In the case of GGGUAAAAGUAGCUGCCCUTT against Trp53inp2, the z-score is reported as -0.401 (inactive).
With CCAAUCGUAAUGACAAUUCTT against Myo1d the z-score was -0.857 (inactive).
With GCCACUGGAGUAUAGCCAGTT against Pcnx3 the z-score was 0.019 (inactive).
In the case of GCAUGGAGAGAACCUGAAATT against Trim69, the z-score is reported as -0.801 (inactive).
In the case of GGUUCUGGAUUUCUGUUUUTT against Phf24, the z-score is reported as -1.38 (inactive).
With GGCCCAAGCUCAACACAAUTT against Aida the z-score was 2.31 (active).
